From PubChem BioAssay
Calls of active or inactive are those of the source.

Test: E. coli acrAB mutant growth effects, primary screen, E. coli filamentation inducers, strain DRC39, OD650, 24 h (AID 1178);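 note: growth measured as culture turbidity by optical density at 650 nm; test concentration not given here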
Conditions: higher = more signal, called active from +8 up or from −8 down

z-score, inactive:
COc1ccc(COC(=O)NN=C2C[C@@H](O)[C@@H](O)[C@@H]3[C@@H]4C(=O)N(Cc5ccccc5)C(=O)[C@@H]4CC[C@@H]23)cc1 0.918
O=C1C=C[C@@H](O)[C@@H]2[C@@H]3C(=O)N(Cc4ccccc4)C(=O)[C@@H]3CC[C@@H]12 0.479
CCCC[C@H]1CN2[C@@H](CC[C@@H](C)[C@@H]2c2ccc(Br)cc2)C(=O)O1 -0.959
COc1ccc(O[C@H]2C=C[C@@H](C#Cc3ccccc3)O[C@@H]2CO)cc1 0.633
O=C(NCCC[N+]1=CC=NC1c1ccccc1)N1CCCc2nc(-c3ccc(Br)cc3)ccc21 (stereo unspecified) 1.11
C[C@H]1CC[C@@H](C(=O)O)N[C@@H]1c1ccc(C#Cc2ccccc2)cc1 -0.0449
CC(C)CN1CCc2nc(-c3ccccc3)c3c(c2C1)CO[C@@H](C)C3 -0.838
COc1ccc(COC(=O)NN=C2C[C@@H](O)[C@@H](O)[C@@H]3[C@@H]4C(=O)N(Cc5ccc6c(c5)OCO6)C(=O)[C@@H]4CC[C@H]23)cc1 0.586
COC(=O)C(C(=O)OC)C1CCCC(=O)C1 (stereo unspecified) -1.37
CC(C)[C@@H](OCc1ccccc1)[C@H](C)C=NOC[C@@H](O)[C@H]1O[C@@H]2OC(C)(C)O[C@@H]2[C@H]1O 0.0024
CCc1cc2c(nc1CC)CCN(CCC(C)=NO[C@@H]1O[C@H](COC(C)=O)[C@@H](OC(C)=O)[C@H](OC(C)=O)[C@H]1OC(C)=O)C2 -1.25
